This is an account of results in PubChem BioAssay (NCI).

The structures appear in SMILES notation. The panel holds about 83,000 compounds, 20% with a hit somewhere; the sample as a whole holds those more often.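 The test compound was applied at a single concentration to cells in 96-well plates for 48 hours, and percent growth was recorded.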 A number with no mark means an inactive call. The source made the active and inactive calls. How the source made its calls: active means growth percent below 10; inactive means the rest.

For the first test, the system named is SK-OV-3 ovarian. Kind of test: NCI-60 one-dose screen, 48 h (100 = growth as untreated, 0 = no growth, -100 = all killed). Particulars: 10 µM unless noted.
On to `COc1ccc(-c2oc3cc(O)c(OC)c(O)c3c(=O)c2OC)cc1O`, for which the growth is 24.5%.

As to `c1ccc(-c2nnc(Nc3nnc(-c4ccccc4)s3)s2)cc1`, the growth was 96.8%.

Turning to `CCN1CCN(c2cc(-c3cn[nH]c3-c3cc(C)cc(OC)c3)nc(-c3cccnc3)n2)CC1`, the growth was 116%.

Turning to `CCCn1cnc2c1c(=O)n(CCCCC(C)=O)c(=O)n2C`, the growth is 95.1%.

As for `O=C1C2C3C=CC(O3)C2C(=O)N1Nc1ccccc1` (centres undefined), the growth is 118%.

With `O=C(Nc1ccncc1)C(=O)c1cn(S(=O)(=O)c2cccc(F)c2)c2ccccc12`, the growth was 93.8%.

Turning to `COc1ccc(-c2csc(NC(=O)c3cc(OC)c(OC)c(OC)c3)n2)cc1`, the growth is 101%.

Turning to `CCC1=C(c2ccc(OC)cc2)C(C)(C)Oc2cc(O)c(CN3CCCC3)cc21`, the growth was 89.2%.

As for `CCOc1nc(-c2ccccc2)cc2c(O)c(-c3nnco3)[nH]c(=O)c12`, the growth is 59.3%.

Consider `C=C1CC[C@@H]2[C@](C)(COC(C)=O)[C@H](OC(C)=O)CC[C@@]2(C)[C@@H]1CC(Nc1ccc(S(=O)(=O)Nc2cc(C)on2)cc1)C1=CCOC1=O` (some centres undefined), for which the growth was 109%.

Turning to `COc1ccc(C2=NN(C(=O)c3cc(OC)c(OC)c(OC)c3)C(c3ccc(C#N)cc3)C2)cc1OC` (centres undefined), the growth was 19.8%.

As for `O=C1/C(=N/O)CCc2ccccc21`, the growth is 100%.

For the compound `O=C(/C=C/c1cccnc1)NCCCCC1CCCN(C(=O)c2ccccc2)C1` (centres undefined), the growth is 91.6%.

As to `COc1ccc(Nc2ccnc(NCCCNc3ccnc4cc(Cl)ccc34)n2)cc1`, the growth was -5.22% (active).

In the case of `COc1ccc2nc(NC(=O)c3cc(-c4ccc(F)cc4)n4nc(-c5ccccc5)cc4n3)sc2c1`, the growth was 67.6%.

Take `COc1cc(/C=C/C(=O)N2CCN(C(=O)/C=C/c3ccccc3)CC2)cc(OC)c1OC`: the growth was 122%.

`O=C1C[C@@H]2/C(=C(O)\C=C\c3ccccc3)C(=O)C=C[C@@H]2O1`: the growth was 86.1%.

Consider `COc1cc(/C=C/c2nnc(-c3cc(-c4ccccc4)n[nH]3)o2)cc(OC)c1OC`, for which the growth was 88.7%.

For the compound `O=[N+]([O-])c1ccc2c(c1)S(=O)c1cc([N+](=O)[O-])ccc1N2`, the growth was 103%.

Regarding `C/C(=C\CCc1ccoc1)CC/C=C(\C)CCCN1CCC(CO)CC1`, the growth is 65.1%.

For `O=C1/C(=C/c2ccc([N+](=O)[O-])o2)Oc2ccc(Cl)cc21`, the growth is 85.6%.

Take `COc1cc(C2NC(c3ccc(Cl)cc3)C(C)/C(=N/NC(N)=S)C2C)cc(OC)c1OC` (centres undefined): the growth was 101%.

As to `CCC(CC)NCCCCCNc1cc(OC)cc2cccnc12`, the growth is 97.7%.

`CCOc1nc(-c2ccccc2)cc2c(O)c(C(=O)n3nc(C)cc3C)[nH]c(=O)c12`: the growth was 102%.

Regarding `O=C(/C(=N/O)S(=O)(=O)c1ccccc1)c1cccs1`, the growth was 94%.

As to `COc1cc(C2NC(c3ccc(Cl)cc3)C(C)C(=NC(=O)c3cnccn3)C2C)cc(OC)c1OC` (centres undefined), the growth is 108%.

For `COc1ccc2c(c1)C(=O)/C(=C/c1ccc([N+](=O)[O-])s1)O2`, the growth was 74.6%.

As for `COc1cc(C(=O)/C=C/c2cccnc2Nc2ccccc2)cc(OC)c1OC`, the growth is -3.48% (active).

In the case of `CCCCn1c(Cc2ccc(Cl)cc2)nc2cc(OC)c(OC)cc2c1=O`, the growth was 187%.

For the compound `OCCOc1c(Cl)cc(Cl)cc1Cl`, the growth was 106%.

For the compound `COc1ccc2nc3cc(Cl)ccc3c(N3CCN(c4ccnc(Nc5ccc(F)cc5)n4)CC3)c2c1`, the growth was 111%.

As for `COc1ccc(-c2cc(Cc3cccs3)c(=O)n(Cn3ccc4ccccc43)n2)cc1`, the growth is 106%.

`CCc1[nH]nc(-c2ccc(OC)cc2)c1-c1ccccc1OCCN(CC)CC`: the growth is 91.8%.

Consider `COc1ccc(-c2cc(C(=O)Nc3nc4cc(C)c(C)cc4s3)nc3cc(-c4ccccc4)nn23)cc1OC`, for which the growth is 105%.

With `Nc1ccc2c3c(cccc13)-c1ccccc1-2`, the growth is 99.6%.

`COc1cccc(-c2nnc(N)o2)c1`: the growth is 115%.

For the compound `COc1cc2c(cc1OCCCOc1ccc(-c3cc4ccccc4c4ccccc34)cc1)N=C[C@@H]1CCCN1C2=O`, the growth is -19.3% (active).

Another test concerns IGROV1 ovarian. The description is as above. Particulars: 10 µM unless noted.
As for `COc1ccc(-c2oc3cc(O)c(OC)c(O)c3c(=O)c2OC)cc1O`, the growth is 12.2%.

For the compound `c1ccc(-c2nnc(Nc3nnc(-c4ccccc4)s3)s2)cc1`, the growth was 86.7%.

For the compound `CCN1CCN(c2cc(-c3cn[nH]c3-c3cc(C)cc(OC)c3)nc(-c3cccnc3)n2)CC1`, the growth is 84.4%.

On to `CCCn1cnc2c1c(=O)n(CCCCC(C)=O)c(=O)n2C`, for which the growth is 97.6%.

`O=C1C2C3C=CC(O3)C2C(=O)N1Nc1ccccc1` (centres undefined): the growth was 124%.

With `O=C(Nc1ccncc1)C(=O)c1cn(S(=O)(=O)c2cccc(F)c2)c2ccccc12`, the growth is 40.6%.

As to `COc1ccc(-c2csc(NC(=O)c3cc(OC)c(OC)c(OC)c3)n2)cc1`, the growth was 100%.

As for `CCC1=C(c2ccc(OC)cc2)C(C)(C)Oc2cc(O)c(CN3CCCC3)cc21`, the growth is 87.1%.

Consider `CCOc1nc(-c2ccccc2)cc2c(O)c(-c3nnco3)[nH]c(=O)c12`, for which the growth is 36.7%.

In the case of `C=C1CC[C@@H]2[C@](C)(COC(C)=O)[C@H](OC(C)=O)CC[C@@]2(C)[C@@H]1CC(Nc1ccc(S(=O)(=O)Nc2cc(C)on2)cc1)C1=CCOC1=O` (some centres undefined), the growth was 62.6%.

With `COc1ccc(C2=NN(C(=O)c3cc(OC)c(OC)c(OC)c3)C(c3ccc(C#N)cc3)C2)cc1OC` (centres undefined), the growth is 13.4%.

With `O=C1/C(=N/O)CCc2ccccc21`, the growth was 69.5%.

As to `O=C(/C=C/c1cccnc1)NCCCCC1CCCN(C(=O)c2ccccc2)C1` (centres undefined), the growth was 33.8%.

For `COc1ccc(Nc2ccnc(NCCCNc3ccnc4cc(Cl)ccc34)n2)cc1`, the growth is 21.7%.

Regarding `COc1ccc2nc(NC(=O)c3cc(-c4ccc(F)cc4)n4nc(-c5ccccc5)cc4n3)sc2c1`, the growth is 101%.

For `COc1cc(/C=C/C(=O)N2CCN(C(=O)/C=C/c3ccccc3)CC2)cc(OC)c1OC`, the growth was 115%.

For `O=C1C[C@@H]2/C(=C(O)\C=C\c3ccccc3)C(=O)C=C[C@@H]2O1`, the growth is -52.6% (active).

Consider `COc1cc(/C=C/c2nnc(-c3cc(-c4ccccc4)n[nH]3)o2)cc(OC)c1OC`, for which the growth was 110%.

In the case of `O=[N+]([O-])c1ccc2c(c1)S(=O)c1cc([N+](=O)[O-])ccc1N2`, the growth was 117%.

`C/C(=C\CCc1ccoc1)CC/C=C(\C)CCCN1CCC(CO)CC1`: the growth is 67.8%.

Take `O=C1/C(=C/c2ccc([N+](=O)[O-])o2)Oc2ccc(Cl)cc21`: the growth is -53.6% (active).

As to `COc1cc(C2NC(c3ccc(Cl)cc3)C(C)/C(=N/NC(N)=S)C2C)cc(OC)c1OC` (centres undefined), the growth is 89.7%.

For `CCC(CC)NCCCCCNc1cc(OC)cc2cccnc12`, the growth was 111%.

For `CCOc1nc(-c2ccccc2)cc2c(O)c(C(=O)n3nc(C)cc3C)[nH]c(=O)c12`, the growth was 97.4%.

On to `O=C(/C(=N/O)S(=O)(=O)c1ccccc1)c1cccs1`, for which the growth was 109%.

As for `COc1cc(C2NC(c3ccc(Cl)cc3)C(C)C(=NC(=O)c3cnccn3)C2C)cc(OC)c1OC` (centres undefined), the growth is 91.6%.

Turning to `COc1ccc2c(c1)C(=O)/C(=C/c1ccc([N+](=O)[O-])s1)O2`, the growth is -58.3% (active).

On to `COc1cc(C(=O)/C=C/c2cccnc2Nc2ccccc2)cc(OC)c1OC`, for which the growth is -38.2% (active).

Consider `CCCCn1c(Cc2ccc(Cl)cc2)nc2cc(OC)c(OC)cc2c1=O`, for which the growth was 69.9%.

With `OCCOc1c(Cl)cc(Cl)cc1Cl`, the growth is 115%.

On to `COc1ccc2nc3cc(Cl)ccc3c(N3CCN(c4ccnc(Nc5ccc(F)cc5)n4)CC3)c2c1`, for which the growth was 87.5%.

As to `COc1ccc(-c2cc(Cc3cccs3)c(=O)n(Cn3ccc4ccccc43)n2)cc1`, the growth is 124%.

On to `CCc1[nH]nc(-c2ccc(OC)cc2)c1-c1ccccc1OCCN(CC)CC`, for which the growth is 98.6%.

As to `COc1ccc(-c2cc(C(=O)Nc3nc4cc(C)c(C)cc4s3)nc3cc(-c4ccccc4)nn23)cc1OC`, the growth is 122%.

As for `Nc1ccc2c3c(cccc13)-c1ccccc1-2`, the growth is 84%.

Turning to `COc1cccc(-c2nnc(N)o2)c1`, the growth was 102%.

Consider `COc1cc2c(cc1OCCCOc1ccc(-c3cc4ccccc4c4ccccc34)cc1)N=C[C@@H]1CCCN1C2=O`, for which the growth is -72.3% (active).
